# RAD52 anneal inh – inhibitors of human RAD52 DNA annealing. 360,000 compounds, 0.46% hits. inhibition, % at 18.7 µM. recombinant RAD52 DNA annealing, FRET fluorescence;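 active = every replicate showing at least 50% inhibition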
# Target sequence (P43351 whole entry, looked up): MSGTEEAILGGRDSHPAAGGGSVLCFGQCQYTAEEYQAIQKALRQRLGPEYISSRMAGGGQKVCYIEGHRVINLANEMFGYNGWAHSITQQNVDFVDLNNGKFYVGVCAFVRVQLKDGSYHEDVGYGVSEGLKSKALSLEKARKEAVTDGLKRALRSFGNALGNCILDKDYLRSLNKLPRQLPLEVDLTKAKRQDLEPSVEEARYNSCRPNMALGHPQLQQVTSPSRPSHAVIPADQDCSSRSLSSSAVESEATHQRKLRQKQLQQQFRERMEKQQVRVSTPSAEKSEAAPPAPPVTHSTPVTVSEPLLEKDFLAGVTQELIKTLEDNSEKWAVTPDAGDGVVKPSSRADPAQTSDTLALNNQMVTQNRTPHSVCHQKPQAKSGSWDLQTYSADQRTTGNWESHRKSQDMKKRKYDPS
# ERAP1 HTS inh – inhibitors of human ERAP1 aminopeptidase | Q9NZ08 | inhibition, % at 10.7 µM | recombinant ERAP1, Leu-AMC fluorescence, 60 min | 340,000 compounds, 0.15% hits;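 active = mean replicate inhibition of at least 30%, or all replicates individually reaching that 30% level; inactive = mean below 30% and not every replicate reaching it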;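 note: 0% = neutral control wells and 100% = L-leucinethiol positive control wells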
# DENV2 CPE rescue – inhibitors of DENV2 cytopathic effect | 350,000 compounds, 1.7% hits | DENV2-infected cells, cytopathic effect rescue, plate reader | CPE inhibition, % at 9.99 µM; in the data active = CPE inhibition above about 20%, passing the limit was not always enough; tested in BHK-21 cells;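 note: 0% = median of neutral control wells and 100% = median of positive control wells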
# AF4-AF9 inh – inhibitors of human MLL-AF4/AF9 interaction; P42568; AlphaScreen, biotin-AF4 peptide binding to FLAG-AF9; inhibition, % at 10 µM; 350,000 compounds, 0.47% hits;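 active = every replicate reaching a set inhibition limit, whatever the replicate mean, cut at about 25% in these data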;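 note: 0% = plate neutral control median and 100% = total signal loss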
# FGF22 binding – binders of recombinant human FGF22 by thermal shift. SYPRO orange fluorescence; percent of sucrose octasulfate shift, DMSO zero. activity (Tm shift, normalised), % at 9.99 µM. 340,000 compounds, 1.5% hits;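 active = mean Tm shift, scaled 0 neutral to 100 positive control, at about 1.3% or above, every replicate too, limit read from the data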
# Starred values were filed as active, the others as inactive; ? = inconclusive; / = no result given. In the library only some 4% were active in any assay of this set; here they are far more common.
SMILES,RAD52 anneal inh,ERAP1 HTS inh,DENV2 CPE rescue,AF4-AF9 inh,FGF22 binding
COc1ccc(CN(C)C[C@@H]2Oc3c(NC(=O)Nc4ccc(C(F)(F)F)cc4)cccc3C(=O)N([C@H](C)CO)C[C@H]2C)cc1,3,1,4,3,0
CC(C)NC(=O)N(C)C[C@H]1Oc2ccc(NC(=O)CCC(F)(F)F)cc2C(=O)N([C@@H](C)CO)C[C@@H]1C,3,0,23*,-4,0
CC(=O)NS(=O)(=O)c1ccc(N=NN2CCCCC2)cc1,-6,1,15,8,0
NS(=O)(=O)c1ccc(N=NN2CCCCC2)cc1,-14,-2,5,2,43*
C[C@H](CO)N1C[C@H](C)[C@H](CN(C)S(C)(=O)=O)Oc2cc(C#Cc3ccccc3)ccc2S1(=O)=O,-20,-3,28*,0,0
Cc1ccc(S(=O)(=O)Nc2cccc3c2O[C@H](CN(C)Cc2ccc(C(=O)Nc4ccccc4N)cc2)[C@@H](C)CN([C@@H](C)CO)C3=O)cc1,-9,2,4,0,1.4*
C[C@H](CO)N1C[C@H](C)[C@@H](CN(C)Cc2ccncc2)Oc2ccc(NC(=O)CCCCCC(=O)Nc3ccccc3N)cc2CC1=O,-15,2,53*,-2,0
COc1cccc(-n2c(SCC(=O)OC(C)C)nnc2-c2cccnc2)c1,-4,10,12,5,0
Cc1cc2cc(CNC(=O)Cc3ccc([N+](=O)[O-])cc3)ccc2n1C,-29,-2,3,0,44*
Cc1cccc(C(C)C)c1NC(=O)CN(C)Cc1cccc(F)c1,-15,0,-1,0,43*
C#CCOCCOCCOCCNc1nc(N2CCN(C(=O)Cn3cc(CCCCN)nn3)CC2)nc(N2CCN(C(=O)[C@H]([C@@H](C)CC)n3cc(CCCCN)nn3)CC2)n1,45,-1,-12,26*,0
COc1ccc(NC(=O)Nc2cccc3c2O[C@H](CN(C)Cc2ccc(C(F)(F)F)cc2)[C@@H](C)CN([C@H](C)CO)C3=O)cc1,-4,0,22*,2,-1
CCc1nnc(NC(=O)c2oc3ccccc3c2COC(C)C)s1,-26,4,-5,0,43*
COc1ccc2c3c([nH]c2c1)[C@H](CO)N(Cc1nccs1)CC31CN(Cc2cccnc2)C1,-62,0,?,5,0
C[C@@H](NC(=O)C[C@H]1CC[C@@H]2[C@H](COC[C@H](O)CN2C(=O)Nc2ccccc2)O1)c1ccccc1,7,-1,21*,-3,0
COc1ccc(S(=O)(=O)N(C)C[C@H]2OCCCC[C@H](C)Oc3ccc(NS(=O)(=O)c4cccs4)cc3C(=O)N([C@H](C)CO)C[C@H]2C)cc1,-83,1,63*,4,0
O=c1[nH]c(SCc2ccccc2)nc2c1sc1ccccc12,-3,3,0,-1,44*
Cc1ccc(S(=O)(=O)N2C[C@H]3[C@H]4C(=O)N(Cc5ccccc5)C(=O)[C@H]4CC(=O)[C@H]3[C@@H]2c2ccccc2F)cc1,-16,6,-6,-2,40
Cn1cccc1-c1cc(C(=O)N/N=C/c2ccc([N+](=O)[O-])cc2)[nH]n1,-14,-2,3,0,0
O=C(NC[C@H]1N[C@H](CO)[C@@H]1c1ccc(C2=CCCCC2)cc1)c1ccc(F)cc1,15,3,44*,13,0
O=C(c1cccc(F)c1)N1CC2(C1)[C@H](c1ccccc1)[C@@H](CO)N2C(=O)C1CC1,6,1,19,-6,-1
COc1ccc2c3c([nH]c2c1)[C@H](CO)N(C(=O)CN1CCOCC1)CC31CN(C)C1,/,/,11,1,/
C[C@@H]1CN([C@@H](C)CO)C(=O)c2cc(-c3cncnc3)cnc2O[C@H]1CN(C)C(=O)Nc1ccc2c(c1)OCO2,-5,0,47*,0,0
COc1ccc(-c2ccccc2[C@@H]2[C@H](C#N)N(C(=O)c3cccnc3)[C@H]2CO)cc1,2,-4,17,1,/
CCNC(=O)Nc1ccc2c(c1)C(=O)N(C)[C@H]1CC[C@@H](CC(=O)NCC3CC3)O[C@@H]1CO2,/,/,6,/,0
COc1ccc(S(=O)(=O)Nc2ccc3c(c2)C(=O)N([C@@H](C)CO)C[C@H](C)[C@H](CN(C)S(=O)(=O)c2ccc(OC)cc2)OCCCC[C@H](C)O3)cc1,/,/,-13,/,15*

# Source: PubChem BioAssay (Broad Institute)
